High-throughput results (PubChem BioAssay)
ERG-DNA inh: inhibitors of human ERG Ets domain-DNA interaction; hit rate 0.028% among 370,000; Potency, µM (doses to about 76.9 µM), for the others: top-dose FP activity, negative = inhibition, hits mostly inhibitors; fluorescence polarization, His-ERG Ets domain / labelled DNA; AID 624246; active means well fitted inhibition curve with a large enough effect in the polarisation, with a control signal flat; inconclusive means small, poorly fitted or top-dose-only effect, or effect the other way, or a change in a side signal; inactive means no such curve, though single readings can be large or run the other way; the % refers to the polarisation;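 further: polarization taken with two DNA probes labelled with fluorescein and Texas red; potency means the concentration at half of the fitted maximal effect; % of control where 0% means no effect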
Target sequence (P11308 whole entry, looked up, the tested form may be a part): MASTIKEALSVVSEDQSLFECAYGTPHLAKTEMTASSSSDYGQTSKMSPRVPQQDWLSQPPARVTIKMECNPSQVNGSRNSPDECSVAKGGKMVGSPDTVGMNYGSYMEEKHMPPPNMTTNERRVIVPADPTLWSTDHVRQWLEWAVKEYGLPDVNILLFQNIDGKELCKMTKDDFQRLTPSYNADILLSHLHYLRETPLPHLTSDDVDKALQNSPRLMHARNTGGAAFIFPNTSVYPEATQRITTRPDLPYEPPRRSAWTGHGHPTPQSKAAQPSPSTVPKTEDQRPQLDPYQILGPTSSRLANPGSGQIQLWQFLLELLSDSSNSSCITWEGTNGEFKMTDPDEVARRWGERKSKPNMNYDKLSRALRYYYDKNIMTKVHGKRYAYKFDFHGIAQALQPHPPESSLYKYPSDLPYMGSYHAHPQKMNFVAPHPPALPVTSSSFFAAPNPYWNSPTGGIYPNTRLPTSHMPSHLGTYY
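His-tagged ERG Ets domain (1 uM in the protein solution; 300mM KCl, 50mM Tris-HCl, 1mM EDTA, 1mM DTT, pH 7.5) received compound, then a probe mix of 5 nM fluorescein-DNA and 100nM Texas-615-DNA. Fluorescence polarization was read for both dyes.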
ALOX12 inh: ALOX12 (human) lipoxygenase inhibition | P18054 | Potency, µM (top dose mostly 108 µM), for inactives: top-dose activity change, negative = inhibition, actives largely listed as inhibitors | purified 12hLO, xylenol orange hydroperoxide absorbance | AID 1671190 | hit rate 1.1% among 580,000; further: potency means the concentration at half of the fitted maximal effect; on the % scale 0 is the no-effect control and ±100 the full control effect
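Hydroperoxide product was detected by ferrous iron/xylenol orange as the 573 to 405 nm absorbance ratio. Arachidonic acid at 40 uM (final) was turned over for 30 min at room temperature by 150 nM human 12hLO, pH 7.0 Hepes buffer, after 15 min compound preincubation.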
LDHA block: LDHA (human) enzyme inhibition | hit rate 0.15% among 480,000 | purified LDHA, NADH/diaphorase-resazurin fluorescence; active compounds read low | activity change, % (values are at about 110 or 230 µM) | P00338; in the data active means activity change below about -30%; inconclusive means mostly about -25% to -30%;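 further: plate controls were DMSO wells for no effect and wells without enzyme for full effect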
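Human LDH5 (2 nM) was incubated with 0.06 mM NADH and 0.2 mM pyruvate for 5 min at room temperature in Tris pH 7.4. Remaining NADH was coupled through diaphorase/resazurin, and resorufin fluorescence was read at 0 and 20 min.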
A549 tox: kills or reduces viability of A549 cells in Nrf2 counter-screen; Potency, µM (series often up to 46 µM), for the others: top-dose activity change, negative = cytotoxicity, most hits filed as inhibitors; A549 ARE-Fluc cells, CellTiter-Fluor viability, 18-24 h; hit rate 0.16% among 390,000; further: potency means the concentration at half of the fitted maximal effect; on the % scale 0 is the no-effect control and ±100 the full control effect
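A549 ARE_Fluc cells in 5% FBS OPTI-MEM were exposed to compounds in concentration-response for 18-24 h at 37 deg C. Viability was read by CellTiter-Fluor fluorescence (Ex 405/Em 525) after 30 min, before the luciferase read.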
Nrf2 inh: inhibitors of Nrf2 signaling; A549 ARE-Fluc reporter, luciferase luminescence, 18-24 h; hit rate 2.1% among 360,000; AID 504444; Potency, µM (highest dose often 46 µM), without a hit: at the highest dose activity change, negative = inhibition, actives largely listed as inhibitors; further: potency means the concentration at half of the fitted maximal effect; on the % scale 0 is the no-effect control and ±100 the full control effect; nearly all actives have a fitted effect of over 60% in size
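Nrf2 function is reported as luminescence of an ARE-controlled luciferase in A549 cells. Compounds were tested at several concentrations, and a CellTiter-Fluor read on the same wells flagged cytotoxicity.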
Nrf2 ARE act: Nrf2 pathway activation; AREc32 ARE-luciferase reporter (MCF7-derived line), luminescence, 24 h; AID 624171; Potency, µM (titrated, usually from 46.1 µM), without a hit: at the top dose activation, usual class: activators; hit rate 0.31% among 410,000; further: potency means the concentration at half of the fitted maximal effect; % of control where 0% means no effect; nearly all actives have a fitted effect of over 65% in size
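Nrf2 activation is followed as ARE-luciferase induction in the AREc32 line after one day of compound treatment; luminescence is read with Steady-Glo.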
The depositor's hits bear a star; ? = inconclusive; nt = no result given; [ ] = another dose, or the depositor's remark. Rows were chosen to be rich in hits. Some 2.7% of all compounds tested hit in one or more screens of this group. Unless noted, the call rests on the fitted dose curve; in most records, active means well fitted curve in the direction sought with a large enough effect; inconclusive means small, poorly fitted or top-dose-only effect, or another doubt; inactive means no such curve, though single readings can be large; an effect the other way counts as inactive or inconclusive.

SMILES	ERG-DNA inh	ALOX12 inh	LDHA block	A549 tox	Nrf2 inh	Nrf2 ARE act
CCn1c(-c2ccc(-c3ccccc3)cc2)c[nH]c1=S	-8%	?	-11	-8%	?	5%
CCOC(=O)c1cnc2ccc(OC)cc2c1NCCc1ccc(OC)c(OC)c1	-4%	2%	3	?	16µM*	0%
CC1=C(C)CS(=O)N(S(=O)(=O)c2ccc(Cl)cc2)C1 (configuration not stated)	-1%	40µM*	-3	-11%	-26%	-1%
COc1ccccc1-n1c(SC)nc2c(sc(=S)n2-c2ccccc2)c1=O	-3%	0%	1	-18%	1%	-1%
OC(CNCC(c1ccco1)N1CCCCC1)c1ccccc1 (configuration not stated)	2%	?	-31*	14%	-17%	-1%
COc1ccc(/C=N/n2cnn(Cc3ccccc3Cl)c2=S)cc1OC	6%	-19%	3	4%	18µM*	1%
CCCNC(=S)N1CCN(c2nc(-c3ccc(C)cc3)cs2)CC1	-2%	12%	-6	-16%	23µM*	4%
S=C(NCCc1ccccc1)NCCc1ccccc1	-2%	50µM*	-3	14%	25%	3%
Oc1ccc2ccccc2c1CN1CCN(c2ccccc2F)CC1	-8%	45µM*	6	-4%	4%	0%
Cc1nc(-c2ccc(F)cc2)n(CC(=O)Nc2ccc(F)c(Cl)c2)c(=O)c1CCO	nt	16%	nt	nt	nt	nt
CN(CC(=O)NC(C)(C)C)Cc1coc(-c2ccc(Cl)cc2)n1	nt	-5%	3	nt	nt	nt
CNC(=S)N/N=C/c1cn(Cc2ccc(F)cc2)c2ccccc12	2%	28µM*	1	-1%	?	2%
COc1ccc(C(=O)OCC(=O)Nc2ncc([N+](=O)[O-])s2)cc1OC	13%	35µM*	1	-10%	9%	0%
O=[N+]([O-])c1ccc(N2CCN(C(=S)Nc3ccc(F)cc3F)CC2)cc1	26%	-3%	-5	?	23µM*	3%
COc1ccc(C(=O)N2CCC3(CC2)NC(=O)N(c2ccc(F)cc2)N3)cc1F	nt	2µM*	nt	nt	nt	nt
CCCNC(=O)N[C@@H]1CCC[C@@H](C(=O)N(CC)CC)CC(=O)N(C)C1	nt	40µM*	nt	nt	nt	nt
COc1ccc(NS(=O)(=O)c2ccc(C)c(C(=O)N(C)CCc3ccc(OC)c(OC)c3)c2)cc1	4%	-16%	-3	-29%	21µM*	-1%
CCOC(=O)c1c(-c2ccc(C)o2)csc1NC(=O)CSc1nncs1	nt	-19%	7	2%	21µM*	19%
NCCCCCc1nnc(SCc2ccccc2Cl)o1	1%	-22%	-11	?	13µM*	-2%
C=CCOc1cccc(C(c2c[nH]c3ccccc23)c2c[nH]c3ccccc23)c1	nt	?	12	nt	nt	nt
CCOC(=O)c1cc2cc(Br)ccc2[nH]1	nt	-3%	1	nt	nt	nt
CCOc1ccc(S(=O)(=O)Nc2ccc3c(c2)n(C)c(=O)n3C)cc1	-1%	0%	-5	2%	16µM*	5%
O=C(NC1C(=O)NNC1c1ccccc1)c1ccc(F)cc1 (configuration not stated)	-2%	?	-2	-6%	15%	5%
Cc1ccc(/C(O)=C2\C(=O)C(=O)NC2c2ccccc2)cc1 (configuration not stated)	nt	?	2	nt	nt	nt
C=CCNC(=S)N/N=C(\C)c1cccc(OC)c1	-2%	?	-1	3%	0%	5%
SMILES	ERG-DNA inh	ALOX12 inh	LDHA block	A549 tox	Nrf2 inh	Nrf2 ARE act
CNC(=S)NNC(=O)c1sccc1OCc1ccc(Cl)cc1Cl	-6%	10%	-4	-4%	1%	0%
CCC(Sc1nc2ccncc2[nH]1)C(=O)Nc1ccc(C)cc1 (configuration not stated)	nt	?	0	nt	nt	nt
Oc1cccc2ccc(Nc3ccccn3)nc12	-10%	?	15	4.1µM*	?	-2%
O=C(Nc1cccc(C(F)(F)F)c1)O[C@@H]1CO[C@H]2[C@@H]1OC[C@@H]2n1cc(-c2ccccn2)nn1	nt	-4%	nt	nt	nt	nt
COc1ccc(S[C@]2(C(=O)NCC(F)(F)F)CC(=O)N[C@@H]2c2ccc(OC)cc2)cc1	nt	32µM*	nt	nt	nt	nt
CN(C)c1cccc(-c2cc(N3CCC(C(N)=O)CC3)ncn2)c1	nt	nt	3	nt	nt	nt
CC(=O)C1=C(O)C(=O)N(c2cc(C(C)(C)C)on2)C1c1ccc(Br)cc1 (configuration not stated)	11%	45µM*	10	5%	-9%	4%
CCOC(=O)c1cnc2c(C)cccc2c1Nc1ccccc1OCC	nt	23%	-35*	nt	nt	nt
Cc1cccc(CNc2ncnc3ccc(-c4ccccc4C#N)cc23)c1	nt	-50%	nt	nt	nt	nt
O=C(/C=C\c1ccc(-c2ccccc2)o1)c1ccccc1	-9%	?	-1	0%	?	18%
C[C@H](CO)N1C[C@H](C)[C@@H](CN(C)C(=O)Nc2ccc(C(F)(F)F)cc2)Oc2c(NS(=O)(=O)c3cccs3)cccc2C1=O	1%	-8%	-3	-4%	13%	0%
O=C(c1ccc2c(=O)n3c(nc2c1)CCCCC3)N1CCN(c2ccccc2)CC1	8%	1%	-7	-5%	-3%	0%
Cc1ccc(NC(=O)CNc2cccc(S(=O)(=O)N3CCCC3)c2)cc1F	1%	?	2	-5%	?	0%
CC1CC(C)CN(S(=O)(=O)c2ccc(Oc3ccc([N+](=O)[O-])cc3)cc2)C1 (configuration not stated)	-8%	12%	-2	12%	23µM*	0%
Cc1cc2cc(CNC(=S)Nc3ccc(OC(F)F)cc3)ccc2[nH]1	-1%	?	-13	5%	?	2%
CCN1C(C(=O)c2ccccc2)=C(OC(=O)COc2ccccc2)c2ccccc2S1(=O)=O	-1%	-14%	-2	15µM*	?	0%
COc1ccccc1C(=O)Nc1nc2ccccc2[nH]1	-5%	10%	-3	2%	?	-2%
CCOC(=O)C1(C)/C(=N/Nc2ccc(Cl)cc2)C(=O)C(=O)N1c1ccccc1 (configuration not stated)	1%	?	25	-9%	3%	0%
CC(=O)Nc1ccc(CNC2CCC(C)CC2)cc1 (configuration not stated)	nt	-6%	4	nt	nt	nt
Cc1cccc(NC(=O)Cn2c(=O)c3cccn3c3ccccc32)c1C	-1%	0%	10	-17%	23µM*	-1%
N#Cc1cnn(-c2ccc(NC(=O)c3ccc4[nH]c5c(c4c3)CCCC5)cc2)c1N	nt	?	11	nt	nt	nt
CCN1CCN(C(C)C(=O)NC2CCCCC2)CC1 (configuration not stated)	8%	?	-31*	7%	0%	0%
